Here are results for 37 compounds from PubChem BioAssay (NCI).

The panel holds about 79,000 compounds, 15% with a hit somewhere; the sample as a whole holds those more often. Values without a mark were called inactive. Active and inactive are the calls of the source. No stated cut-off is given here; in the data, active means growth inhibition above about 70%; inactive means the rest.

Experiment [1] in a line: NCI Yeast Anticancer Drug Screen. Data for the rad50 strain (AID 155).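 Further: 0% = growth of vehicle-only cultures of the same strain.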 To be noted: S. cerevisiae rad50 strain growth inhibition; at 50.0 µM; active compounds read high. In short, it runs like this: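 Inhibition values express reduced yeast growth in compound-treated cultures relative to vehicle-treated controls.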
A short description of experiment [2]: NCI Yeast Anticancer Drug Screen. Data for the mec2-1 strain (AID 157). To be noted: S. cerevisiae mec2-1 strain, at 50.0 µM, active compounds read high. An outline of the steps: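 Vehicle-treated cultures served as reference for growth inhibition of compound-exposed mec2-1 yeast.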
The nature of experiment [3]: NCI Yeast Anticancer Drug Screen. Data for the sgs1 mgt1 strain (AID 161).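 Further: 0% = growth of cultures given vehicle only.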 To be noted: S. cerevisiae sgs1 mgt1 strain, at 50.0 µM, active compounds read high. An outline of the steps:
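Mutant yeast exposed to compound; growth scored against vehicle-only wells.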

Experiment [4] in a line: NCI Yeast Anticancer Drug Screen. Data for the cln2 rad14 strain (AID 165).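 Further: 0% = growth equal to vehicle treated cultures.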 Conditions: S. cerevisiae cln2 rad14 strain, at 50.0 µM, active compounds read high. In short, it runs like this: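 Each compound was tested on cln2 rad14 yeast. Inhibition of growth was calculated against vehicle-exposed controls.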
Experiment [5] in a line: NCI Yeast Anticancer Drug Screen. Data for the bub3 strain (AID 167). Conditions: S. cerevisiae bub3 mutant strain, at 50.0 µM, active compounds read high. An outline of the steps: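 Steps: expose the mutant yeast strain to compound; grow alongside vehicle-treated cultures; measure growth; express inhibition against the vehicle cultures.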
Experiment [6] is described as follows: NCI Yeast Anticancer Drug Screen. Data for the mlh1 rad18 strain (AID 175). Conditions: S. cerevisiae mlh1 rad18 strain growth inhibition; at 50.0 µM; active compounds read high. In short, it runs like this: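 Vehicle-treated cultures served as the reference for growth inhibition in a yeast strain carrying DNA damage repair alterations exposed to each compound.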

Take `CCN(CC)CCN(CC)CC(=O)Nc1ccccc1Cl`: the growth inhibition is -14.9% in experiment [1]; -29.9% in experiment [2]; -1.65% in experiment [3]; 4.35% in experiment [4]; -3.6% in experiment [5]; -14.2% in experiment [6].

In the case of `O=C(NNC1=NCCCN1)c1ccco1`, the growth inhibition in experiment [1] was 2.1%; in experiment [2], -0.75%; in experiment [3], 9.25%; in experiment [4], -22.2%; in experiment [5], 7.5%; in experiment [6] it was -3.85%.

For `Cc1cc(N(C)C)c([N+](=O)[O-])cc1C=O`, the growth inhibition in experiment [1] was 5.9%; in experiment [2], 13.8%; in experiment [3], -13.3%; in experiment [4] it was -22.4%; in experiment [5], -24.9%; in experiment [6], -5.8%.

Take `C[Si](C)(C)N1N=NC2C(=O)N(c3ccccc3)C(=O)C21` (configuration not stated): the growth inhibition in experiment [1] is -10.4%; in experiment [2] it was -0.5%; in experiment [3] it was -13.4%; in experiment [4], 0.1%; in experiment [5], 0.4%; in experiment [6] it was -7.4%.

For `CCCCCCCCCCCCCCCCOC(=O)c1cc([N+](=O)[O-])cc([N+](=O)[O-])c1Sc1ncnc2nc[nH]c12`, the growth inhibition was -3.8% in experiment [1]; -7.8% in experiment [2]; 3.5% in experiment [3]; -2.35% in experiment [4]; -21.2% in experiment [5]; -32.2% in experiment [6].

On to `OCc1c(CO)c(-c2ccc(Cl)c(Cl)c2)n2c1CCC2`, for which the growth inhibition was 13.4% in experiment [1]; 2.4% in experiment [2]; 8.1% in experiment [3]; 14.9% in experiment [4]; -0.2% in experiment [5]; 51% in experiment [6].

With `CC1(C2=CCCCC2)CCC(=O)NC1=O` (configuration not stated), the growth inhibition was -6.35% in experiment [1]; 10.6% in experiment [2]; 0.2% in experiment [3]; 35.2% in experiment [4]; 14.1% in experiment [5]; 28.8% in experiment [6].

In the case of `C=C(C)c1nn(-c2ccccc2)c2c1C(=O)CC(C)O2` (configuration not stated), the growth inhibition was -12.2% in experiment [1]; -26.2% in experiment [2]; 1.8% in experiment [3]; 29.2% in experiment [4]; -7.45% in experiment [5]; 8.5% in experiment [6].

For the compound `O=[N+]([O-])c1cc(Cl)ccc1NC(Nc1ccc(Cl)cc1[N+](=O)[O-])C(Cl)(Cl)Cl`, the growth inhibition is 44.5% in experiment [1]; 10.1% in experiment [2]; 28.4% in experiment [3]; -31.9% in experiment [4]; 3.6% in experiment [5]; 35.8% in experiment [6].

Take `CCCc1c(N)nc(N)nc1N`: the growth inhibition in experiment [1] was 3.4%; in experiment [2] it was 2.05%; in experiment [3], -5.7%; in experiment [4], -48.6%; in experiment [5], 7.4%; in experiment [6] it was -7.65%.

With `NC(=O)C(Cc1ccc(O)cc1)NC(=O)c1cccnc1` (configuration not stated), the growth inhibition is -7.3% in experiment [1]; 0.7% in experiment [2]; -0.95% in experiment [3]; -2.05% in experiment [4]; -9.05% in experiment [5]; 4.35% in experiment [6].

For `CN(C)CC(CN(C)C)C(=O)C(C)(C)C`, the growth inhibition in experiment [1] was 9.45%; in experiment [2] it was -1.95%; in experiment [3], 22.7%; in experiment [4] it was -7.7%; in experiment [5], 7.8%; in experiment [6] it was 13.8%.

As for `O=S(=O)(O)c1cc(I)c(O)c2ncccc12`, the growth inhibition is 18.5% in experiment [1]; 1% in experiment [2]; -1.05% in experiment [3]; -67.8% in experiment [4]; 19.4% in experiment [5]; 45.4% in experiment [6].

For the compound `CSc1ccc(NC(=O)Nc2cc(C)ccn2)cc1`, the growth inhibition in experiment [1] is 5.8%; in experiment [2] it was -11.1%; in experiment [3], -45.7%; in experiment [4], -37.8%; in experiment [5] it was -61%; in experiment [6], 10.6%.

Regarding `O=C1NC(=O)C(c2cccc(F)c2)N1` (configuration not stated), the growth inhibition in experiment [1] is -12.1%; in experiment [2], -12.3%; in experiment [3], 9.7%; in experiment [4], -9%; in experiment [5], 4.7%; in experiment [6], -7.7%.

`O=C1CN(CCCN2CCOCC2)CC(=O)N2Cc3ccccc3CN12`: the growth inhibition is -25.9% in experiment [1]; -3.8% in experiment [2]; -9.45% in experiment [3]; -0.45% in experiment [4]; 2.95% in experiment [5]; 3.7% in experiment [6].

Turning to `CCOc1ccc(OCC)c(NC(C)=O)c1`, the growth inhibition was -1.95% in experiment [1]; 4.05% in experiment [2]; 3.95% in experiment [3]; 5.5% in experiment [4]; 13.8% in experiment [5]; -3.6% in experiment [6].

`CCC1CN2C(=N1)c1ccccc1-c1cc([N+](=O)[O-])ccc12` (configuration not stated): the growth inhibition is 94% (active) in experiment [1]; 43% in experiment [2]; -20.2% in experiment [3]; 51.3% in experiment [4]; 54% in experiment [5]; 94.2% (active) in experiment [6].

As for `CC1=NN(C(=O)c2ccccc2)C(=O)C1N=Nc1ccc([N+](=O)[O-])cc1` (configuration not stated), the growth inhibition in experiment [1] was -3.3%; in experiment [2], -5.5%; in experiment [3], -2.5%; in experiment [4], -10.8%; in experiment [5] it was 0%; in experiment [6], -3.35%.

In the case of `CC(=O)CC(=O)N1CCCCCCC1`, the growth inhibition in experiment [1] was -34%; in experiment [2] it was -57.5%; in experiment [3] it was -12.4%; in experiment [4], -8.4%; in experiment [5], -23.2%; in experiment [6] it was -34.2%.

For `N#CC(C(=O)C(N)=O)c1nc2ccccc2s1` (configuration not stated), the growth inhibition in experiment [1] is 20.2%; in experiment [2], 9.45%; in experiment [3] it was 19.4%; in experiment [4], 5.8%; in experiment [5], -9.5%; in experiment [6], 2.25%.

As to `Cc1cc(=O)c2cc(Br)cc(Br)c2[nH]1`, the growth inhibition is 11.8% in experiment [1]; -13.8% in experiment [2]; 8.3% in experiment [3]; 0.05% in experiment [4]; 9.85% in experiment [5]; 12% in experiment [6].

Consider `CC(=O)Oc1c(OC(C)C)c(C)c(O[Si](C(C)C)(C(C)C)C(C)C)c2[nH]c3ccccc3c12`, for which the growth inhibition in experiment [1] was 33.9%; in experiment [2] it was -5.05%; in experiment [3] it was -23.2%; in experiment [4], -10.9%; in experiment [5] it was -12.4%; in experiment [6], -29.7%.

For `CN(C)/N=C\c1ccc([N+](C)(C)C)cc1`, the growth inhibition in experiment [1] was -20.4%; in experiment [2] it was -25.1%; in experiment [3] it was 7.05%; in experiment [4], -19.9%; in experiment [5], 32.8%; in experiment [6], -44.7%.

`CC1C(=O)CCC2CCCCC21` (configuration not stated): the growth inhibition in experiment [1] is 18.1%; in experiment [2] it was -17.4%; in experiment [3], 8.05%; in experiment [4] it was 7.95%; in experiment [5], 12.2%; in experiment [6], 17.2%.

As for `O=C(Nc1ccccc1)Nc1ccccc1C(=O)O`, the growth inhibition was -5.8% in experiment [1]; -22% in experiment [2]; -16.4% in experiment [3]; -54.6% in experiment [4]; -16.2% in experiment [5]; -31.3% in experiment [6].

`O=C(/C=C/CBr)NC(Cc1ccccc1)C(=O)O` (configuration not stated): the growth inhibition is -1.45% in experiment [1]; -8.6% in experiment [2]; -18.1% in experiment [3]; -4% in experiment [4]; 15.6% in experiment [5]; -4.2% in experiment [6].

In the case of `COC(=O)C1CC/C(=N\Nc2ccc([N+](=O)[O-])cc2[N+](=O)[O-])CC1C(=O)OC` (configuration not stated), the growth inhibition in experiment [1] is 10.2%; in experiment [2], -5.75%; in experiment [3] it was -8.75%; in experiment [4], -1.65%; in experiment [5], 5.2%; in experiment [6] it was 19.6%.

Consider `NC1=NN(c2ccccc2)C(=O)C1/C(=N\NC(=O)c1cc2ccccc2cc1O)C(=O)Nc1ccc(Cl)c(Cl)c1` (configuration not stated), for which the growth inhibition in experiment [1] is 28.7%; in experiment [2], 10%; in experiment [3], -17.2%; in experiment [4] it was 31.6%; in experiment [5], 6.95%; in experiment [6] it was 21.1%.

In the case of `CCCCOC1NC(=O)Oc2ccccc21` (configuration not stated), the growth inhibition is -9.35% in experiment [1]; 4% in experiment [2]; -3.15% in experiment [3]; -28.5% in experiment [4]; -4.95% in experiment [5]; 15.1% in experiment [6].

Turning to `OC(c1ccccc1)(c1ccc(-c2ccccc2)cc1)c1cccc2ccccc12` (configuration not stated), the growth inhibition in experiment [1] is 28.3%; in experiment [2] it was -14.2%; in experiment [3], 21.8%; in experiment [4], 9.2%; in experiment [5] it was -2.6%; in experiment [6], 5.35%.

For the compound `Cc1cc2c(=O)c3ccccc3oc2c(C#N)c1C`, the growth inhibition in experiment [1] is 19.6%; in experiment [2], 8.25%; in experiment [3], 9.2%; in experiment [4], -15.4%; in experiment [5] it was 18.3%; in experiment [6], 16.9%.

Turning to `CC(N)C(O)C(C)C(=O)O` (configuration not stated), the growth inhibition was 20.8% in experiment [1]; 9.5% in experiment [2]; 41.8% in experiment [3]; 44.5% in experiment [4]; 35% in experiment [5]; 7.35% in experiment [6].

Consider `O=C(NCCCl)Nc1[nH]c(=O)ncc1I`, for which the growth inhibition in experiment [1] is -6.55%; in experiment [2], -6.7%; in experiment [3], 1.1%; in experiment [4] it was -10.3%; in experiment [5] it was -8.75%; in experiment [6], -7.95%.

For `CCNC(=O)OCCN(CCOC(=O)NCC)CCc1cccc(OC)c1OC`, the growth inhibition is 6.1% in experiment [1]; 6.65% in experiment [2]; -7.3% in experiment [3]; 1.95% in experiment [4]; -3.5% in experiment [5]; 20.6% in experiment [6].

On to `COc1ccc(C(=O)CC(=O)CCC(=O)Nc2cc(C)ccc2C)cc1`, for which the growth inhibition was -6.55% in experiment [1]; 5.2% in experiment [2]; 18.2% in experiment [3]; -7.75% in experiment [4]; 5.25% in experiment [5]; 25.1% in experiment [6].

For the compound `CCCNc1nc(Cl)nc2c1cnn2C`, the growth inhibition was 7.6% in experiment [1]; -8.4% in experiment [2]; 9.5% in experiment [3]; 1.25% in experiment [4]; 14.4% in experiment [5]; 6.95% in experiment [6].
